“And” between values parts separate entries of the source, which are not always exact repeats. Identical values can stand only once. Results filed as inconclusive are left out. The source made the active and inactive calls. Unless noted, calls come from the whole dose curve; as a rule, active = well fitted curve in the direction sought with a large enough effect in the repeat runs; inconclusive = weak or mixed curves; inactive = no such curve, though single readings can be large; an effect the other way counts as inactive or inconclusive.
Legend:
[1] = qHTS assay to identify small molecule antagonists of the thyroid receptor (TR) signaling pathway - cell viability counter screen (AID 743064); note: nearly all actives have a fitted effect of over 50% in size; note: potency is the fitted concentration of half-maximal effect
Method in brief: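 Fluorescence from CellTiter-Fluor, added after 23.5 h exposure at 37 °C, reported viability of GH3.TRE-Luc cells co-treated with compound and 1 nM T3. Measured in the same wells as the luciferase TR readout.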

[2] = qHTS assay to identify small molecule antagonists of the thyroid receptor (TR) signaling pathway (AID 743065); note: nearly all actives have a fitted effect of over 55% in size; note: potency is the fitted concentration of half-maximal effect
Method in brief: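 GH3.TRE-Luc rat pituitary cells carrying two TR response elements driving luciferase were plated for 4 h, given compound plus 1 nM T3 (final), and incubated 23.5 h at 37 C. ONE-Glo luminescence measured reporter inhibition; CellTiter-Fluor fluorescence tracked cytotoxicity.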

[3] = system: thyroid hormone receptor (rat, GH3 cells); experiment: qHTS assay to identify small molecule agonists of the thyroid receptor (TR) signaling pathway (AID 743066; calls by dose curve)
[4] = target: Estrogen receptor (Homo sapiens) (UniProt P03372); experiment: qHTS assay to identify small molecule antagonists of the estrogen receptor alpha (ER-alpha) signaling pathway (AID 743069; active = well fitted curve in the direction sought with a large enough effect in the signal ratio in the repeat runs, not every such curve was filed as active; the % refers to the signal ratio)
Sequence of Estrogen receptor (Homo sapiens) (P03372 whole entry, looked up): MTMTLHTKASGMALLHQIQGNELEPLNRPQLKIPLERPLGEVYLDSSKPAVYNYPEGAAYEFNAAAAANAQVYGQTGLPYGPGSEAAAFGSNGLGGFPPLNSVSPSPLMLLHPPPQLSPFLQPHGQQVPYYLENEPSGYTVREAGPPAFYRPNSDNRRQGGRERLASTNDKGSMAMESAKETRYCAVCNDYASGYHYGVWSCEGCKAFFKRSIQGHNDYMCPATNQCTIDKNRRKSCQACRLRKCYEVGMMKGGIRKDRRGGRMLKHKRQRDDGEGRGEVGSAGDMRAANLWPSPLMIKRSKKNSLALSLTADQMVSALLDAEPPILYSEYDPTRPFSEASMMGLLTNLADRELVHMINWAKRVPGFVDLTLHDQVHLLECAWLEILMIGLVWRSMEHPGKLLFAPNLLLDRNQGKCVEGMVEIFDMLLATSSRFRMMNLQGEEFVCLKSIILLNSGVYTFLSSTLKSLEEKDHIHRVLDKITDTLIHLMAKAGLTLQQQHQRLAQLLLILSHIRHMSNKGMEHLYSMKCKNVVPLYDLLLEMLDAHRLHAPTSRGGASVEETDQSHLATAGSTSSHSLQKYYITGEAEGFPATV
Method in brief: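 HEK293 cells stably carrying an ER-alpha-UAS-bla beta-lactamase reporter were pre-cultured overnight in 2% charcoal-stripped FBS medium. Test compounds in DMSO were added together with 17beta-estradiol for 18 hr at 37C. Read-out was fluorescence after 2 hr with LiveBLAzer B/G FRET substrate at room temperature.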

[5] = target: Estrogen receptor (Homo sapiens) (UniProt P03372); experiment: qHTS assay to identify small molecule agonists of the estrogen receptor alpha (ER-alpha) signaling pathway (AID 743075; calls by dose curve)
[6] = target: Estrogen receptor (Homo sapiens) (UniProt P03372); experiment: qHTS assay to identify small molecule agonists of the estrogen receptor alpha (ER-alpha) signaling pathway using the BG1 cell line (AID 743079); details: BG1Luc4E2 cells, ERE-luciferase agonist, 22 h; note: nearly all actives have a fitted effect of over 20% in size; note: potency is the fitted concentration of half-maximal effect
[7] = qHTS assay to identify small molecule antagonists of the estrogen receptor alpha (ER-alpha) signaling pathway using the BG1 cell line (AID 743080; calls by dose curve;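 note: BG1 cells stimulated with 17beta-estradiol alongside compound; nearly all actives have a fitted effect of over 25% in size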; note: potency is the fitted concentration of half-maximal effect)
Method in brief: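 Quantitative HTS on the Tox21 10K library: BG1 cells with endogenous ER-alpha and ERE-luciferase reporter, 17beta-estradiol stimulation, 21.5 h compound exposure, luminescence endpoint with parallel fluorescence cytotoxicity counter-read.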

[8] = qHTS assay to identify small molecule antagonists of the estrogen receptor alpha (ER-alpha) signaling pathway using the BG1 cell line - cell viability counter screen (AID 743081);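 note: compound given together with 17beta-estradiol as the ER stimulus; nearly all actives have a fitted effect of over 45% in size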; note: potency is the fitted concentration of half-maximal effect
[9] = target: Aromatase (Homo sapiens) (UniProt P11511); experiment: qHTS assay to identify aromatase inhibitors (AID 743083); note: nearly all actives have a fitted effect of over 55% in size
Sequence of Aromatase (Homo sapiens) (P11511 whole entry, looked up): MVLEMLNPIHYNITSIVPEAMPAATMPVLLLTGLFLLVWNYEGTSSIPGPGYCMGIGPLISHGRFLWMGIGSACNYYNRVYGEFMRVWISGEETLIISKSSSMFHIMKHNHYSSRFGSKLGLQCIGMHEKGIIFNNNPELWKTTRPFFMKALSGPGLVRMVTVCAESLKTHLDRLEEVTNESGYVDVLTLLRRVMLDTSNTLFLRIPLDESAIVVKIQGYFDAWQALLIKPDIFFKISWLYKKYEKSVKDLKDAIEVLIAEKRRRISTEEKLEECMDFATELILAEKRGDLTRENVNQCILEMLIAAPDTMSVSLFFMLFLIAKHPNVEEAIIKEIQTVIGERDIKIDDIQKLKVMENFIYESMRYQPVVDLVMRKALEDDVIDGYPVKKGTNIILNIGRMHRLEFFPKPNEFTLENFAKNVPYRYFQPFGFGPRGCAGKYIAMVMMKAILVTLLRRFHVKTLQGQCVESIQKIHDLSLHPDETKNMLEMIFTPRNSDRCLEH

[10] = qHTS assay to identify aromatase inhibitors - cell viability counter screen (AID 743084);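 note: cells stimulated with testosterone during compound exposure; nearly all actives have a fitted effect of over 55% in size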
[11] = target: Aryl hydrocarbon receptor (Homo sapiens) (UniProt P35869); experiment: qHTS assay to identify small molecule that activate the aryl hydrocarbon receptor (AhR) signaling pathway (AID 743085); note: nearly all actives have a fitted effect of over 15% in size; note: potency is the fitted concentration of half-maximal effect;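 for activation: HG2L7.5c1 human HepG2 liver cells with stably integrated DRE-driven firefly reporter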
Sequence of Aryl hydrocarbon receptor (Homo sapiens) (P35869 whole entry, looked up): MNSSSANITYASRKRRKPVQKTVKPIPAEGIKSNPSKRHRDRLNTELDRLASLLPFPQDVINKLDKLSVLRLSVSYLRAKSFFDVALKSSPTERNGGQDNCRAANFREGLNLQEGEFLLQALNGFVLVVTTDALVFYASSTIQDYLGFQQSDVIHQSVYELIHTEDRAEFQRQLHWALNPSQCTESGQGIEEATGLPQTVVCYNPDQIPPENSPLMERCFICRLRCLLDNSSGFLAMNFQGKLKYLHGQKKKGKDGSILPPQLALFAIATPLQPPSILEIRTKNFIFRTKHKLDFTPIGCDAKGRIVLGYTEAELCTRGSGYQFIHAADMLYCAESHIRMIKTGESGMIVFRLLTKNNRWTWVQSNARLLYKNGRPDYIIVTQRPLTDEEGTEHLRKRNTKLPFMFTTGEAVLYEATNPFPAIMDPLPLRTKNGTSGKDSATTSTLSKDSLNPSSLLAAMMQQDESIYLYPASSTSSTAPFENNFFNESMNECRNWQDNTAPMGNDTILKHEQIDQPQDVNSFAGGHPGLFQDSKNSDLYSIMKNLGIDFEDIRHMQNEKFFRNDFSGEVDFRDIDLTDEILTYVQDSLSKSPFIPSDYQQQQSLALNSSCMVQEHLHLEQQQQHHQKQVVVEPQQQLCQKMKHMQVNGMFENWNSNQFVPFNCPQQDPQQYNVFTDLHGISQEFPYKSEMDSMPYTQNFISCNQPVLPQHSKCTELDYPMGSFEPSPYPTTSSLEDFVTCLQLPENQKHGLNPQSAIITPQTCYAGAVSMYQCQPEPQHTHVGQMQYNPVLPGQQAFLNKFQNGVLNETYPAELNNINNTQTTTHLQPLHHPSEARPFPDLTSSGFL
Method in brief: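 Cell line HG2L7.5c1 (human hepatoma, 20× DRE-luc). Plated, 5 h 37C, compound/DMSO added, 24 h 37C. CellTiter-Fluor 30 min 37C → fluorescence; then ONE-Glo 30 min RT → luminescence.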

[12] = qHTS assay to identify small molecule that activate the aryl hydrocarbon receptor (AhR) signaling pathway - cell viability counter screen (AID 743086);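 note: HepG2 liver cells carrying the AhR DRE luciferase reporter; nearly all actives have a fitted effect of over 45% in size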
Method in brief: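 HepG2-AhR-luc (HG2L7.5c1) cells, 4000/well, were preincubated 5 h at 37C, exposed to compound in qHTS format for 24 hr at 37C, then given CellTiter-Fluor for 30 min; viability was read as fluorescence in the reporter wells.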

[13] = qHTS assay for small molecule agonists of the antioxidant response element (ARE) signaling pathway - cell viability counter screen (AID 743203; calls by dose curve; note: nearly all actives have a fitted effect of over 55% in size)
Method in brief: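 Compounds in DMSO were pinned onto ARE-bla HepG2 cells plated 5 hrs earlier at 2,000 cells/well. Sixteen hours later at 37C/5% CO2, CellTiter-Glo was added and luminescence measured after 30 min at room temperature.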

[14] = qHTS assay for small molecule activators of the heat shock response signaling pathway - cell viability counter screen (AID 743209); note: nearly all actives have a fitted effect of over 50% in size
Method in brief: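 Counter screen for cytotoxicity in HeLa HSE-bla reporter cells. Treatment was 5 h at 37 C; viability was detected by luminescent ATP assay (CellTiter-Glo) in the same wells as the beta-lactamase read.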

[15] = qHTS assay for small molecule activators of the heat shock response signaling pathway (AID 743210; active = well fitted activation curve with a large enough effect in the signal ratio in the repeat runs, with a control signal flat, not every such curve was filed as active; the % refers to the signal ratio)
Method in brief: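 HSE-bla HeLa cells (beta-lactamase reporter under heat shock response elements) were exposed to compounds for 5 h at 37 C, then loaded with LiveBLAzer B/G FRET substrate for 2.5 h at room temperature before fluorescence reading.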

[16] = target: Peroxisome proliferator-activated receptor gamma (Homo sapiens) (UniProt P37231); experiment: qHTS assay to identify small molecule antagonists of the peroxisome proliferator-activated receptor gamma (PPARg) signaling pathway (AID 743191; calls by dose curve; note: nearly all actives have a fitted effect of over 30% in size)
Sequence of Peroxisome proliferator-activated receptor gamma (Homo sapiens) (P37231 whole entry, looked up): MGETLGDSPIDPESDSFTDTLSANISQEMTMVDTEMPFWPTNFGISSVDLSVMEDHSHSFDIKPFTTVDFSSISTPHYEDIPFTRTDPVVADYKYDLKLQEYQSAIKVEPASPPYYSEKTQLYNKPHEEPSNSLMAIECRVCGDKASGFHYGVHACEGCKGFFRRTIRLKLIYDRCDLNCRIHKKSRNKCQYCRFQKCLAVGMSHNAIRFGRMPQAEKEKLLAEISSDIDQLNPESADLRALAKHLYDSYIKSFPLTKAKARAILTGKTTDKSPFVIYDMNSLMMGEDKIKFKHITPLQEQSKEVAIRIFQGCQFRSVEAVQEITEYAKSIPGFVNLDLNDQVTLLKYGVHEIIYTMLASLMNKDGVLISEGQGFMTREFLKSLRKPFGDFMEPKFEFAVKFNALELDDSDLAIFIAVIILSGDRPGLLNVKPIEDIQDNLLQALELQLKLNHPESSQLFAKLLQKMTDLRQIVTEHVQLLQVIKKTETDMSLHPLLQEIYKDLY
Method in brief: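 GeneBLAzer PPARg UAS-bla HEK293H cells carrying a UAS-driven beta-lactamase reporter were plated at 3000 cells/well, preincubated 5 h at 37C, then given compound for 17 h at 37C; LiveBLAzer B/G FRET substrate was read after 1 h at room temperature.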

[17] = qHTS assay to identify small molecule antagonists of the peroxisome proliferator-activated receptor gamma (PPARg) signaling pathway - cell viability counter screen (AID 743194); details: Potency: co-treated with 50 nM rosiglitazone; note: nearly all actives have a fitted effect of over 55% in size
Method in brief: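 PPARg-UAS-bla HEK293H cells were plated, rested 5 h at 37 C, then treated with compounds plus rosiglitazone (50 nM final) for 17 h at 37 C; viability was then read by CellTiter-Glo luminescence after 30 min at room temperature.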

[18] = qHTS assay for small molecule agonists of the antioxidant response element (ARE) signaling pathway (AID 743202; active = well fitted activation curve with a large enough effect in the signal ratio in the repeat runs, not every such curve was filed as active; the % refers to the signal ratio; note: potency is the fitted concentration of half-maximal effect)
Method in brief: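 Read-out: LiveBLAzer B/G FRET substrate fluorescence after 2 h at room temperature, following 16 h compound treatment at 37 C of HepG2 cells carrying an ARE-driven beta-lactamase reporter.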

[19] = qHTS assay to identify small molecule antagonists of the estrogen receptor alpha (ER-alpha) signaling pathway - cell viability counter screen (AID 743074; calls by dose curve; note: nearly all actives have a fitted effect of over 45% in size)
[20] = target: Peroxisome proliferator-activated receptor gamma (Homo sapiens) (UniProt P37231); experiment: qHTS assay to identify small molecule agonists of the peroxisome proliferator-activated receptor gamma (PPARg) signaling pathway (AID 743094; active = well fitted activation curve with a large enough effect in the signal ratio in the repeat runs, not every such curve was filed as active; the % refers to the signal ratio)
Method in brief: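 Following 5 h plating at 37C, PPARg-bla HEK293H cells receive compound or DMSO for 17 h; fluorescence intensity is recorded after LiveBLAzer B/G loading for 1 h at room temperature.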
% is set by controls: 0 for no effect and ±100 for the full control effect.

Nc1cc(Cl)ccc1O
active: Potency [1] 23.5 µM | Potency [2] 59.1 µM | Potency [7] 7.45 µM | Potency [11] 29.6 µM
inactive: Potency [3] | Potency [4] | Potency [5] | activation ([6]; at 70.3 µM (top of the series)) -2.11% | Potency [8] | Potency [9] | Potency [10] | outcome [12] | Potency [13] | Potency [14] | outcome [15]

O=C1OC(=O)C2C1C1(Cl)C(Cl)=C(Cl)C2(Cl)C1(Cl)Cl (configuration not stated)
inactive: Potency [1] | Potency [2] | Potency [3] | Potency [4] | Potency [5] | activation ([6]; at 95 µM (top of the series)) -12.2% | Potency [7] | Potency [8] | Potency [9] | Potency [10] | Potency [11] | outcome [12] | Potency [16] | Potency [17] | Potency [18] | Potency [13] | Potency [14]

CCCCc1ccc(O)cc1
inactive: Potency [1] | Potency [2] | Potency [3] | Potency [4] | outcome [19] | Potency [5] | activation ([6]; at 70.3 µM (top of the series)) 12.6% | Potency [7] | Potency [8] | Potency [10] | outcome [12] | outcome [20] | Potency [16] | Potency [17] | Potency [13] | Potency [14] | outcome [15]

CCOC(=O)CP(=O)(OCC)OCC
inactive: Potency [1] | Potency [2] | Potency [3] | Potency [4] | outcome [19] | Potency [5] | Potency [7] | Potency [8] | Potency [9] | Potency [10] | Potency [11] | outcome [12] | outcome [20] | Potency [17] | Potency [18] | Potency [13] | Potency [14] | outcome [15]

C1CCC(C2CCCCC2)CC1
inactive: Potency [1] | Potency [2] | Potency [3] | Potency [4] | outcome [19] | Potency [5] | activation ([6]; at 70.3 µM (top of the series)) -17.5% | Potency [7] | Potency [8] | Potency [9] | Potency [10] | outcome [12] | Potency [17] | Potency [14] | outcome [15]

CC(=O)Nc1cc([As](=O)(O)O)ccc1O
inactive: Potency [1] | Potency [2] | Potency [3] | Potency [4] | Potency [5] | activation ([6]; at 70.3 µM (top of the series)) 10% | Potency [8] | Potency [9] | Potency [10] | Potency [11] | outcome [12] | Potency [16] | Potency [18] | Potency [13]

CC1CCCCC1NC(=O)Nc1ccccc1 (configuration not stated)
inactive: Potency [1] | Potency [2] | Potency [3] | Potency [4] | outcome [19] | Potency [5] | Potency [8] | Potency [9] | Potency [10] | Potency [11] | outcome [12] | outcome [20] | Potency [17] | Potency [18] | Potency [13] | Potency [14] | outcome [15]

O=C(O)C(Br)CBr (configuration not stated)
active: Potency [18] 27.8 µM
inactive: Potency [1] | Potency [2] | Potency [3] | outcome [19] | Potency [5] | activation ([6]; at 95 µM (top of the series)) -6.3% | Potency [7] | Potency [8] | Potency [9] | Potency [10] | Potency [11] | outcome [12] | Potency [17] | Potency [13] | Potency [14] | outcome [15]

CC(C)CP(=S)(S)CC(C)C
inactive: Potency [1] | Potency [2] | Potency [3] | Potency [4] | outcome [19] | Potency [5] | activation ([6]; at 70.3 µM (top of the series)) -12.9% | Potency [7] | Potency [8] | Potency [9] | Potency [10] | outcome [12] | outcome [20] | Potency [17] | Potency [18] | Potency [13] | Potency [14] | outcome [15]

CCOP(=S)(OCC)SCSc1ccc(Cl)cc1
active: Potency [6] 26.6 µM and 24.3 µM
inactive: Potency [1] | Potency [2] | Potency [3] | Potency [4] | outcome [19] | Potency [5] | Potency [7] | Potency [8] | Potency [9] | Potency [10] | outcome [12] | outcome [20] | Potency [13] | Potency [14]

CCCCOP(=O)(O)OCCCC
active: Potency [6] 24.3 µM
inactive: Potency [1] | Potency [2] | Potency [3] | Potency [4] | outcome [19] | Potency [7] | Potency [8] | Potency [9] | Potency [10] | outcome [12] | Potency [17] | Potency [18] | Potency [13] | Potency [14]

O=[N+]([O-])c1cc(Cl)c(Cl)c(Cl)c1
inactive: Potency [1] | Potency [2] | Potency [3] | Potency [4] | outcome [19] | Potency [5] | activation ([6]; at 70.3 µM (top of the series)) 9.06% | Potency [7] | Potency [8] | Potency [9] | Potency [11] | outcome [12] | outcome [20] | Potency [17] | Potency [13]

C[N+](C)=CCl
inactive: Potency [1] | Potency [2] | Potency [3] | Potency [4] | outcome [19] | Potency [5] | activation ([6]; at 70.3 µM (top of the series)) 20.5% | Potency [7] | Potency [8] | Potency [9] | Potency [10] | outcome [12] | outcome [20] | Potency [16] | Potency [18] | Potency [13] | Potency [14] | outcome [15]

CCSC(=O)N(CC)C1CCCCC1
inactive: Potency [1] | Potency [2] | Potency [3] | Potency [4] | outcome [19] | Potency [5] | Potency [7] | Potency [8] | Potency [9] | Potency [10] | Potency [11] | outcome [12] | Potency [17] | Potency [18] | Potency [14] | outcome [15]

c1coc(-c2nc3ccccc3[nH]2)c1
active: Potency [6] 30.6 µM
inactive: Potency [1] | Potency [2] | Potency [3] | Potency [4] | outcome [19] | Potency [8] | Potency [9] | Potency [10] | outcome [12] | outcome [20] | Potency [16] | Potency [18] | Potency [13] | Potency [14] | outcome [15]

Nc1cnn(-c2ccccc2)c(=O)c1Cl
inactive: Potency [1] | Potency [2] | Potency [3] | Potency [4] | outcome [19] | Potency [5] | activation ([6]; at 70.3 µM (top of the series)) 6.72% | Potency [7] | Potency [8] | Potency [9] | Potency [10] | outcome [12] | outcome [20] | Potency [17] | Potency [18] | Potency [13]

Nc1c(Br)cc([N+](=O)[O-])cc1[N+](=O)[O-]
active: Potency [1] 55.1 µM | Potency [2] 61.8 µM | Potency [8] 31 µM | Potency [11] 13.8 µM
inactive: Potency [3] | Potency [4] | outcome [19] | Potency [5] | Potency [7] | Potency [9] | Potency [13] | Potency [14] | outcome [15]

From PubChem BioAssay (Tox21)
